Screens as filed in PubChem.
Most compounds without a hit are left out; they make up all but 10% or so of the library.
ALDH1A1 block: qHTS Assay for Inhibitors of Aldehyde Dehydrogenase 1 (ALDH1A1); Aldehyde dehydrogenase 1A1 (Homo sapiens), P00352; Purified ALDH1A1, NADH fluorescence, propionaldehyde substrate; hit rate 7.3% among 220,000; Potency, µM (series often up to 75.3 µM), without a hit: at the highest dose activity, negative = inhibition, usual class: inhibitors; active = well fitted inhibition curve with a large enough effect, not every such curve was filed as active; inconclusive = small, poorly fitted or top-dose-only effect, or another doubt; inactive = no such curve, though single readings can be large or run the other way;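 also: potency is read from the fitted curve at half-maximal effect; plate controls were no enzyme wells and a reference inhibitor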
Target sequence (P00352 whole entry, looked up): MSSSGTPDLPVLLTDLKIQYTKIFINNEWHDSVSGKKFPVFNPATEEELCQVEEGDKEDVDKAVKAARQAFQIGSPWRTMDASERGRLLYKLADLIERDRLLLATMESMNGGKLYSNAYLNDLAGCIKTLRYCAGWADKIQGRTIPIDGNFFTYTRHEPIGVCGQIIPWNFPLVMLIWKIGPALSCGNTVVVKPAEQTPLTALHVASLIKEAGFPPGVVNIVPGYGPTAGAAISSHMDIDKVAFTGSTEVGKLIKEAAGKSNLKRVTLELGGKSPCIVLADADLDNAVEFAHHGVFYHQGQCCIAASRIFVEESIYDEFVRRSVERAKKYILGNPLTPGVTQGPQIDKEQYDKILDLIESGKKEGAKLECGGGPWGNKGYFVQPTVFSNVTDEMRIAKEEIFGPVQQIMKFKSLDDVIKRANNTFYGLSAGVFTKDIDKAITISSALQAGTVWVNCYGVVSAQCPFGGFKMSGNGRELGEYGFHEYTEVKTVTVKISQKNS
GLA inh pH 4.5: qHTS Assay for Inhibitors of Human alpha-Galactosidase at pH 4.5; Alpha-galactosidase A (Homo sapiens), P06280; purified enzyme, 4-MU-alpha-Gal fluorescence, pH 4.5; activity change, negative = inhibition, % at 105 µM; 230,000 tested, under 10 active;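 also: 0% = full activity with enzyme and -100% = basal without enzyme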
HPGD inh: qHTS Assay for Inhibitors of HPGD (15-Hydroxyprostaglandin Dehydrogenase); 15-hydroxyprostaglandin dehydrogenase [NAD(+)] (Homo sapiens), P15428; purified HPGD, NADH fluorescence kinetic, PGE2 substrate; AID 894, 2007; hit rate 4.3% among 150,000; Potency, µM, for inactives: top-dose activity change, negative = inhibition, most hits filed as inhibitors; active = well fitted inhibition curve with a large enough effect, not every such curve was filed as active; inconclusive = small, poorly fitted or top-dose-only effect, or another doubt; inactive = no such curve, though single readings can be large or run the other way; also: potency is read from the fitted curve at half-maximal effect
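20 nM HPGD preincubated 15 min at room temperature with compound in 50 mM Tris-HCl pH 8, 0.01% Tween 20. Started with 1 mM NAD+ and 30 uM prostaglandin E2; NADH fluorescence (360/450 nm) read 5 times over 30-s intervals, last minus first.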
PNC assembly inh: High Content Assay for Compounds that inhibit the Assembly of the Perinucleolar Compartment; hit rate 3.1% among 140,000; activity change (PNC), negative = inhibition, % at 10 µM; PC3M PTB-GFP, PNC prevalence imaging, 16 h; hits give low values;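 active = readout at or below -70, meaning at least 70% loss of cells showing the perinucleolar compartment, a nuclear body marking cancer cells; inconclusive = readout between -30 and a set limit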;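 also: plate controls were DMSO wells for no effect and camptothecin positive control wells for full effect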
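Read-out is percentage of cells bearing a perinucleolar compartment, from automated 20x imaging of fixed, Hoechst-stained PC3M PTB-GFP cells. Cells were seeded 4 h, then exposed 16 h to compound (23 nl of library stock) in duplicate plates.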
ALOX12 inhib: qHTS Assay for Inhibitors of 12-hLO (12-human lipoxygenase); Potency, µM (top dose mostly 57.1 µM), for inactives: top-dose activity change, negative = inhibition, usual class: inhibitors; purified 12-hLO, xylenol orange hydroperoxide absorbance; Polyunsaturated fatty acid lipoxygenase ALOX12 (Homo sapiens), P18054; hit rate 0.12% among 150,000; also: potency is read from the fitted curve at half-maximal effect; nearly all actives have a fitted effect of over 55% in size
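Xylenol orange chromogenic assay: hydroperoxide from 12hLO oxidises Fe(II), giving red-shifted Fe(III)-XO absorbance. Conditions: 150 nM enzyme, 40 uM arachidonic acid, 25 mM Hepes pH 7.0, 0.01% Triton X-100, 30 min, room temperature.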
GLA spleen mod: qHTS Assay for Inhibitors and Activators of Human alpha-Galactosidase From Spleen Homogenate; Alpha-galactosidase A (Homo sapiens), P06280; human spleen homogenate, 4MU-alpha-Gal fluorescence, 40 min; hit rate 0.008% among 240,000; Potency, µM (series often up to 80 µM), without a hit: at the top dose activity change, negative = inhibition, hits mostly inhibitors;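 also: potency is read from the fitted curve at half-maximal effect; 0% = enzyme with vehicle and -100% = no enzyme basal signal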
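Spleen homogenate 1 ug + cpd (titration) + 4-MU-alpha-D-galactopyranoside 1 mM; 37C 40 min; 50 mM citrate/phosphate pH 5.0, 0.01% Tween-20; stop pH 10; fluorescence 365/440; AC50 via Hill.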
The depositor's hits bear a star; ? = inconclusive; . = no result given; [ ] = another dose, or the depositor's remark. Unless noted, calls follow the shape of the dose curve; as a rule, active = well fitted curve in the direction sought with a large enough effect; inconclusive = small, poorly fitted or top-dose-only effect, or another doubt; inactive = no such curve, though single readings can be large; an effect the other way counts as inactive or inconclusive. Unless noted, % is scaled to controls: 0 for no effect and ±100 for the full control effect.

SMILES	ALDH1A1 block	GLA inh pH 4.5	HPGD inh	PNC assembly inh	ALOX12 inhib	GLA spleen mod
O=c1cc(-c2cccs2)oc2ccc(Cl)cc12	?	-6	.	-5	-4%	6%
Cc1ccsc1/C=N/n1c(-c2ccco2)n[nH]c1=S	14µM*	3	14µM*	?	-3%	6%
Cn1cccc1C(=O)N1CCC2(CC1)CCN(c1ccccc1)CC2	-8%	.	-7%	.	-5%	10%
CCCCN(C(=O)c1ccc2c(c1)OCO2)c1ccccc1	14µM*	0	.	.	.	1%
O=C(O)C1C2C=CC(O2)C1C(=O)Nc1ccc(S(=O)(=O)Nc2ccccc2)cc1 (stereo not given)	1.1µM*	-13	?	-19	-25%	?
Cn1cccc1/C=N/NC(=O)c1ccn[nH]1	3%	-8	-5%	-119*	5%	-2%
CCCCCCCCCCCCCCC/C=C\[C@H](O)[C@@H](NC(=O)CCCCCCCCCCCCC)OC (tested in a mixture with another compound)	.	.	.	.	-11%	.
CCN(CC)c1ccc2c(c1)CCCN2	25µM*	4	-10%	-5	-2%	14%
CC1=C(C(=O)Nc2ccccn2)C(c2ccccc2Cl)NC(=S)N1 (stereo not given)	2.5µM*	2	.	.	.	3%
Cn1c(C23CC4CC(CC(C4)C2)C3)n[nH]c1=S	-9%	1	0%	?	0%	8%
Cc1cc(-c2n[nH]c(=S)n2/N=C/c2cccc(O)c2)n[nH]1	1%	-7	.	.	.	8%
CC1=C(C(=O)Nc2ccc(F)c(F)c2)C(c2cccs2)NC(=S)N1 (stereo not given)	0.63µM*	-5	-6%	-17	-2%	-14%
O=C(CN1C(=O)C2CCCCC2C1=O)N1CCN(c2ccc(F)cc2)CC1 (stereo not given)	-12%	4	.	.	.	-10%
CS(=O)(=O)N(Cc1ccc(F)cc1)Cc1nc2ccccc2c(=O)[nH]1	25µM*	2	-1%	24	-1%	4%
COC(=O)c1ccc(OC(=O)C2CC(=O)N(c3cccc(C)c3)C2)cc1 (stereo not given)	18µM*	13	?	-4	-4%	-4%
CN(C)CC(O)Cn1c2ccc(Br)cc2c2cc(Br)ccc21 (stereo not given)	6%	.	.	.	.	-13%
COc1ccc(/C=C2/C(=O)N(c3nc4ccccc4s3)N=C2CSc2ccc(Cl)cc2)cc1	?	0	14µM*	-4	-14%	-9%
CC(=O)N1CCC[C@@]2(CCN(C(c3ccccc3)c3ccccc3)C2)C1	-2%	.	-9%	.	-2%	1%
S=c1[nH]nc(-c2ccco2)n1/N=C/C(Cl)=C/c1ccccc1	-5%	-28	.	.	.	6%
O=C(O)/C=C/C(=O)NNC(=O)c1ccccc1Br	11µM*	-14	?	34	-5%	10%
O=C(c1ccc(F)cc1)c1ccc(N2CCCC2)cc1	20µM*	-13	28µM*	35	-20%	-4%
Cc1ccc(C(=O)c2cc([N+](=O)[O-])ccc2N2CCCCC2)c(C)c1	7%	3	0%	?	-2%	-6%
Cc1cc(OC(=O)c2ccccc2Br)cc(=O)n1C	6%	-4	13µM*	23	-1%	1%
O=C(NCCCNC(=O)c1cccs1)c1cccs1	7%	1	-8%	?	0%	5%
CSc1nc2c(cc1C#N)C(=O)CC(C)(C)C2	-16%	4	.	.	.	0%
SMILES	ALDH1A1 block	GLA inh pH 4.5	HPGD inh	PNC assembly inh	ALOX12 inhib	GLA spleen mod
CC(C)C[C@@H]1NC(=O)[C@H](C(C)C)NC(=O)c2cc([N+](=O)[O-])cc(I)c2NCC[C@@H](C(N)=O)NC1=O	28µM*	4	-14%	50	-20%	1%
CCn1c(CNC(=O)c2ccc(OC)cc2)nnc1SCC(=O)c1ccccc1	13µM*	-5	-16%	10	3%	-1%
COc1ccc(N2C(=O)CSC2c2cccs2)cc1 (stereo not given)	?	4	-5%	-114*	0%	-7%
CCC(=O)N(C1=C(NC)C(=O)c2ccccc2C1=O)C(C)C	7%	4	.	.	.	2%
Cc1ccc(-c2nn3c(C)nnc3c3ccccc23)cc1S(=O)(=O)NCCN1CCOCC1	24%	4	-30%	68	-7%	-12%
COC(=O)c1cccc(NC(=O)CN2CCN(Cc3ccccc3)CC2)c1	25µM*	2	3%	-22	-4%	4%
O=C(CN1C(=O)NC2(CCSC2)C1=O)N1CCN(c2ccc(F)cc2)CC1 (stereo not given)	20µM*	5	-3%	-21	-6%	5%
O=C(Nc1cccc(Cl)c1N1CCOCC1)c1ccc([N+](=O)[O-])o1	.	-1	.	.	.	-1%
CC(C)N(C(=O)CSc1nnc(NC(=O)Cc2cccs2)s1)C(C)C	-7%	7	.	.	.	-6%
CCCCC1(C)OC(=O)C(=Cc2ccc(N(C)C)cc2)C(=O)O1 (stereo not given)	1.1µM*	2	11µM*	82	2%	-1%
CN(C)c1ccc(/C=N\NC(=O)c2cnc3ccccc3c2)cc1	-12%[13.5 µM]	.	-2%	.	2%[11.4 µM]	.
O=c1c2cc3c(=O)n(-c4ccccc4O)c(=O)c3cc2c(=O)n1-c1ccccc1O	1%	5	.	.	.	-6%
COc1ccccc1-c1ccc(Nc2ccc(C(=O)N3CCOCC3)cc2)nn1	?	-1	7.9µM*	164	0%	11%
Cc1ccc(-c2nn(C)c(=O)c3ccccc23)cc1S(=O)(=O)N1CCOCC1	1%	4	14µM*	-7	7%	-15%
COCCCNC(=O)c1ccc2c(c1)OCO2	-2%	-1	6.3µM*	23	-5%	2%
Cc1ccc(O)c(C(=O)c2coc(=N)c(C(=O)NC(C)C)c2)c1	?	0	18µM*	-23	3%	1%
CC12CCC(C(=O)N/N=C/c3ccc(O)cc3)(OC1=O)C2(C)C (stereo not given)	.	1	.	.	.	-5%
CCN(CC)C(=O)CSc1ncnc2c1nnn2-c1ccc(OC)cc1	4µM*	-1	-15%	0	2%	1%
COc1ccc(C)cc1-n1nnnc1SCC(=O)N1CCC(C(=O)Nc2nccs2)CC1	7.9µM*	2	-15%	?	-4%	0%
CN(C)c1ccc(C(=O)n2nnc3ccccc32)cc1	?	5	-28%	35	6%	8%
